Assay results from PubChem BioAssay (NCATS).
Inconclusive results are not listed. Calls of active or inactive are those of the source. Unless noted, the call rests on the fitted dose curve; in most records, active means well fitted curve in the direction sought with a large enough effect; inconclusive means small, poorly fitted or top-dose-only effect, or another doubt; inactive means no such curve, though single readings can be large; an effect the other way counts as inactive or inconclusive.

How the values were obtained:
[1] = Confirmation and Secondary Assay for Modulators of Hemoglobin Beta Chain Splicing at IVS2 654 locus (AID 910);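 further: potency means the concentration at half of the fitted maximal effect; potency of activators that raise GFP signal by restoring correct splicing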
In short: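 HeLa cells stably carrying EGFP interrupted by mutant beta-globin IVS2-654 intron (CMV-driven) were treated with compound for 2 days at 37C; corrected splicing was scored as total peak GFP intensity per well (488 nm excitation, 500-520 nm emission).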

[2] = Confirmation and Secondary Assay for Modulators of Hemoglobin Beta Chain Splicing at IVS2 705 locus (AID 930);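 further: GFP fluorescence per well restored by corrected splicing of the IVS2-705 intron in EGFP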; further: potency means the concentration at half of the fitted maximal effect;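 on activation: HeLa cells stably expressing the EGFP-705 splicing reporter; series mostly up to about 46 µM; % of control where 0% means no effect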
In short: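 HeLa cells stably carrying EGFP interrupted by mutant beta-globin intron 2 (IVS2-705) treated 2 days at 37C with compound; 500 nM antisense PNA as control. Correct splicing read as total peak GFP intensity per well by laser-scanning cytometry.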

[3] = MultiTox-Fluor Cytotoxicity Assay - LYMP1-001 - Dead Cells (AID 946);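 further: cells exposed to compound for 16 h; 0% = DMSO and 100% = tetraoctylammonium bromide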
In short: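 Seed 2500 LYMP1-001 cells/well, incubate 5 hr at 37 C; add compound, 16 hr at 37 C; add MultiTox-Fluor reagent, 60 min RT; read dead-cell fluorescence Ex/Em=485/520. Normalize to DMSO and 15 uM tetraoctylammonium bromide.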

[4] = MultiTox-Fluor Cytotoxicity Assay - LYMP1-001 - Live Cells (AID 947);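 further: 0% = DMSO only and full inhibition = tetraoctylammonium bromide control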
[5] = Cell Viability - LYMP1-002 - Assay at 16 hr (AID 948);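 further: 0% = DMSO alone and full effect = 92 µM tetraoctylammonium bromide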
In short: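 LYMP1-002 human lymphoblastoid cells, 2500/well, were treated with compounds for 16 hr at 37 C in complete medium. Viability was read as intracellular ATP by CellTiter-Glo luminescence, and AC50 was derived from a Hill fit to concentration-response data.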

[6] = MultiTox-Fluor Cytotoxicity Assay - LYMP1-002 - Dead Cells (AID 960);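 further: cells exposed to compound for 16 h at 37 °C; 0% = DMSO and 100% = tetraoctylammonium bromide; nearly all actives have a fitted effect of over 60% in size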
In short: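 Concentration-dependent increases in membrane-leaked protease activity are quantified in LYMP1-002 cells after 16 hr treatment; values are normalized against DMSO and tetraoctylammonium bromide (15 uM) controls and AC50 derived by Hill modeling.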

[7] = MultiTox-Fluor Cytotoxicity Assay - LYMP1-003 - Live Cells (AID 962);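 further: cells exposed to compound for 16 hours at 37 °C; 0% = DMSO only and full loss = 92 µM tetraoctylammonium bromide; cytotoxic hits lower the live-cell protease signal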
In short: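 Human lymphoblastoid line LYMP1-003 in complete culture medium, treated 16 hr with titrated compounds. Viable cells quantified via cell-permeant GF-AFC substrate fluorescence; AC50 derived by Hill fitting.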

[8] = Cell Viability - LYMP1-003 - Assay at 24 hr (AID 963);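 further: plate controls were DMSO only for no effect and tetraoctylammonium bromide positive control for full effect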
In short: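 The lymphoblastoid line was treated with titrated compounds for 24 hours, and viable cell number estimated from luciferase-based ATP luminescence.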

[9] = Cell Viability - LYMP1-003 - Assay at 40 hr (AID 964); further: series mostly up to about 92 µM; on the % scale 0 is the no-effect control and ±100 the full control effect; nearly all actives have a fitted effect of over 60% in size
In short: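 Acute toxicity is scored as a concentration-dependent loss of intracellular ATP in LYMP1-003 cells (2500/well, complete medium) after 40 hr at 37 C, measured by CellTiter-Glo luminescence; AC50 values derive from standard Hill modelling.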

[10] = Cell Viability - LYMP2-003 (AID 965);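 further: cells exposed to compounds for 24 h before reading; 0% = DMSO only and full effect = 92 µM tetraoctylammonium bromide; nearly all actives have a fitted effect of over 50% in size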
In short: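 Human lymphoblastoid LYMP2-003 cells, 2500/well, exposed to compounds for 24 h at 37 C in complete medium. Viability read as intracellular ATP by CellTiter-Glo luminescence; AC50 from Hill-equation fits of qHTS concentration-response data.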

[11] = Cell Viability - LYMP2-004 (AID 966);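 further: plate controls were DMSO only for no effect and tetraoctylammonium bromide control for full effect; nearly all actives have a fitted effect of over 65% in size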
In short: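 Viable-cell number estimated from ATP luminescence (CellTiter-Glo) in 2500 human lymphoblastoid cells/well after 24 hr at 37 C with compound. AC50 fitted to the standard Hill equation.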

[12] = Cell Viability - LYMP2-005 (AID 967);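 further: series mostly up to about 92 µM; plate controls were DMSO only for no effect and 92 µM tetraoctylammonium bromide control for full effect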
In short: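 Human lymphoblastoid LYMP2-005 cells, 2,500 per well in complete medium, rested 5 h at 37C then compound-treated 24 h at 37C. Intracellular ATP read by CellTiter-Glo luminescence after 30 min at room temperature; AC50 from Hill-equation fits of concentration-response data.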

[13] = Cell Viability - LYMP2-009 (AID 968);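 further: series mostly up to about 92 µM; 0% = DMSO alone and the full-kill end = tetraoctylammonium bromide at 92 µM; nearly all actives have a fitted effect of over 55% in size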
[14] = Cell Viability - LYMP2-011 (AID 969);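 further: 0% = DMSO only and full inhibition = 92 µM tetraoctylammonium bromide; nearly all actives have a fitted effect of over 60% in size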
In short: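 Cells seeded at 2500 per well rest 5 hr before compound addition, then incubate 24 hr at 37 C. CellTiter-Glo reagent is added for 30 min at room temperature before luminescence detection.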

[15] = Cell Viability - LYMP2-013 (AID 970);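 further: series mostly up to about 92 µM; 0% = DMSO only and full inhibition = tetraoctylammonium bromide control; nearly all actives have a fitted effect of over 55% in size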
In short: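 In complete culture medium, human lymphoblastoid cells were dosed for 24 hr at 37 C, with tetraoctylammonium bromide (6.4pM to 92 uM) as positive control. Viability reflects luciferase-based ATP signal; AC50 derived from concentration-response curves.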

[16] = biological target: Muscarinic acetylcholine receptor M1 (Rattus norvegicus) (UniProt P08482); assay: qHTS Assay for Antagonists of Acetylcholine Muscarinic M1 Receptor: Kinetic Measurement of Intracellular Calcium Response (AID 943);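 further: Fluo-4 calcium signal as peak divided by basal fluorescence over 4 min; series mostly up to about 35 µM; nearly all actives have a fitted effect of over 75% in size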
In short: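 Quantitative HTS in CHO-M1 (rat receptor) cells: 10 min compound exposure ahead of 100 nM carbachol, Fluo-4 fluorescence followed 4 min, value expressed as peak-to-basal ratio.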

[17] = biological target: Muscarinic acetylcholine receptor M1 (Rattus norvegicus) (UniProt P08482); assay: qHTS Assay for Antagonists of Acetylcholine Muscarinic M1 Receptor: Measurement of IP-One Response (AID 944); further: nearly all actives have a fitted effect of over 75% in size
In short: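 Antagonism was measured as loss of carbachol-driven (EC80) IP1 accumulation in CHO cells carrying rat M1, using a homogeneous IP-One TR-FRET kit read at 620 and 665 nm.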

[18] = biological target: Pyruvate kinase (Leishmania mexicana) (UniProt Q27686); assay: qHTS Validation Assay for Inhibitors of Leishmania Mexicana Pyruvate Kinase (AID 945);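 further: 0% = DMSO only neutral control wells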
In short: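 Eight-point qHTS titrations in triplicate, data normalized to DMSO neutral control. Reaction: 0.2 nM LmPYK E451W mutant, 0.5 mM PEP, 0.1 mM ADP, 7 mM MgCl2, pH 7.2, one hour at room temperature; luminescent ATP detection.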

[19] = biological target: Pyruvate kinase PKM (Homo sapiens) (UniProt P14618); assay: qHTS Assay for Activators of Human Muscle Pyruvate Kinase (AID 954; active means well fitted curve in the direction sought with a large enough effect, not every such curve was filed as active;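 further: 0% = uninhibited enzyme and -100% = no enzyme or full thiadiazolimine inhibition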)
In short: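 PKM2, human, >95% pure, 0.1 nM; PEP 0.5 mM (Km), ADP 0.1 mM; 50 mM imidazole pH 7.2, 50 mM KCl, 0.01% Tween 20, 0.05% BSA; 1 h RT; luciferase luminescence readout.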

[20] = qHTS Assay for Identification of Small Molecule Agonists for Hypoxia Response Element Signaling Pathway (AID 914; active means well fitted activation curve with a large enough effect in the signal ratio, with a control signal flat, not every such curve was filed as active; the % refers to the signal ratio; further: % of control where 0% means no effect); conditions: ME-180 (cervical carcinoma) HRE-bla reporter, beta-lactamase ratio, CoCl2, 17 h; stronger effect = higher value
In short: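 HRE-bla ME-180 cells with beta-lactamase reporter under hypoxia response element, compounds with EC50 CoCl2 for 17 hours at 37 C. CCF4 substrate, 460nm/530nm emission ratio gave %Activity; AC50 from titration series.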

Chain of Muscarinic acetylcholine receptor M1 (Rattus norvegicus) (P08482 whole entry, looked up): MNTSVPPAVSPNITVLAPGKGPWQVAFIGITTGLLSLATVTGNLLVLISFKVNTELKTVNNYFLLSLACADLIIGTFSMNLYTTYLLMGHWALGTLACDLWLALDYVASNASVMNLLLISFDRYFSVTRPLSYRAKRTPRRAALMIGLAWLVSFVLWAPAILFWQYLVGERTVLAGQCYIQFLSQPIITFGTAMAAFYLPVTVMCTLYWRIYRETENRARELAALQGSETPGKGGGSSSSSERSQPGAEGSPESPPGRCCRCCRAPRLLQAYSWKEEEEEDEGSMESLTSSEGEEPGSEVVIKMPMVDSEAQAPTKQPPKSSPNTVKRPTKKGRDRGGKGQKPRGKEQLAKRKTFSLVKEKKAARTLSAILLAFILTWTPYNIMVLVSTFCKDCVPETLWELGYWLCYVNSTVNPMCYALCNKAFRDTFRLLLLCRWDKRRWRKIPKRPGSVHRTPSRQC
Chain of Pyruvate kinase PKM (Homo sapiens) (P14618 whole entry, looked up): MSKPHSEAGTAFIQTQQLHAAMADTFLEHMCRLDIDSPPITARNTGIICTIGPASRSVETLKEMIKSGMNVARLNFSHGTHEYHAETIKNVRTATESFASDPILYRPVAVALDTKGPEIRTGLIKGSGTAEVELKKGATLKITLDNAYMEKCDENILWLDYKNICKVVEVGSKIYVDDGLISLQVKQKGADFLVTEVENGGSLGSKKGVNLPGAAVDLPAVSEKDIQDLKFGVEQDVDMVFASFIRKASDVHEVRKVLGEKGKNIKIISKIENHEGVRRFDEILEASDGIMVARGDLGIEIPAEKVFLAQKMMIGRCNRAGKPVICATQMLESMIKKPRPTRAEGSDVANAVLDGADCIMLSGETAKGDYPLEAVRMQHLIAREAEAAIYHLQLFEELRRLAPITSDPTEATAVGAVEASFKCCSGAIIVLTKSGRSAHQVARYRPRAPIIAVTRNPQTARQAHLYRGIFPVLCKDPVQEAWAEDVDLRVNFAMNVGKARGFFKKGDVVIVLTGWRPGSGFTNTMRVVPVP
Chain of Pyruvate kinase (Leishmania mexicana) (Q27686 2-499 E452W): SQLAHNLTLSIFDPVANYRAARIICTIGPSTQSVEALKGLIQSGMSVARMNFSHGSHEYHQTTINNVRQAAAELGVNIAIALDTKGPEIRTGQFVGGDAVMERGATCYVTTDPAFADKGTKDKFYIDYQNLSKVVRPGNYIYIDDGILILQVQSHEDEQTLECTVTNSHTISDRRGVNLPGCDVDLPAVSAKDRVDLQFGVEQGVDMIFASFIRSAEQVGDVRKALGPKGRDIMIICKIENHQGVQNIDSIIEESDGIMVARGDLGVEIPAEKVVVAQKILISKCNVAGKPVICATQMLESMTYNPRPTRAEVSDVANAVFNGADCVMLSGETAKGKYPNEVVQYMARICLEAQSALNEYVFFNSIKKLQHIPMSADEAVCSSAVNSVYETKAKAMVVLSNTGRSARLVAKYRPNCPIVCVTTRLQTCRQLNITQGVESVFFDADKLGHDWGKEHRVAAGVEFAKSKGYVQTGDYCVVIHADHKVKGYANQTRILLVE

Nc1ccc(N=Nc2ccccc2)c(N)n1
active: Potency [1] 15.8 µM | Potency [2] 20 µM
inactive: Potency [3] | outcome [4] | Potency [5] | Potency [6] | outcome [7] | Potency [8] | Potency [9] | Potency [10] | Potency [11] | Potency [12] | Potency [13] | Potency [14] | Potency [15]

Cc1cc(C)c(NC(=O)C[C@H](CC(=O)O)c2cccc3ccccc23)c(C(=O)N2CCC3(CCCC3)CC2)c1
inactive: outcome [16] | outcome [17] | outcome [18] | outcome [19]

CCCc1nc(C(C)(C)O)c(C(=O)OCc2oc(=O)oc2C)n1Cc1ccc(-c2ccccc2-c2nn[nH]n2)cc1
inactive: Potency [1] | Potency [2]

COc1cc(S(C)=O)ccc1-c1nc2ncccc2[nH]1 (stereo unspecified)
inactive: Potency [1] | Potency [2]

CC[C@H]1OC(=O)[C@H](C)[C@@H](O[C@H]2C[C@@](C)(OC)[C@@H](O)[C@H](C)O2)C(C)[C@@H](O[C@@H]2O[C@H](C)C[C@H](N(C)C)[C@@H]2O)[C@](C)(OC)C[C@@H](C)C(=O)[C@H](C)[C@@H](O)[C@]1(C)O (stereo partly specified)
inactive: Potency [1] | Potency [2]

Cc1cccc(C)c1NC(=O)C1CCCCN1C (stereo unspecified)
inactive: Potency [1] | activation [20] 5.97% | Potency [2]

CC(=O)Oc1cccc2c1C(=O)c1c(OC(C)=O)cc(C(=O)O)cc1C2=O
inactive: Potency [1] | Potency [2]

ClC(Cl)Cl
inactive: Potency [3] | outcome [4] | Potency [5] | Potency [6] | outcome [7] | Potency [8] | Potency [9] | Potency [10] | Potency [11] | Potency [12] | Potency [13] | Potency [14] | Potency [15]

OCc1ccccc1
inactive: Potency [3] | outcome [4] | Potency [5] | Potency [6] | outcome [7] | Potency [8] | Potency [9] | Potency [10] | Potency [11] | Potency [12] | Potency [13] | Potency [14] | Potency [15]

OB(O)O
inactive: Potency [3] | outcome [4] | Potency [5] | outcome [7] | Potency [8] | Potency [9] | Potency [10] | Potency [11] | Potency [12] | Potency [13] | Potency [14] | Potency [15]

Cc1ncc[nH]1
inactive: Potency [3] | outcome [4] | Potency [5] | Potency [6] | outcome [7] | Potency [8] | Potency [9] | Potency [10] | Potency [11] | Potency [12] | Potency [13] | Potency [14] | Potency [15]

C[C@H](CCC(=O)O)[C@H]1CC[C@H]2[C@@H]3CC[C@@H]4C[C@H](O)CC[C@]4(C)[C@H]3C[C@H](O)[C@]12C
inactive: Potency [3] | outcome [4] | Potency [5] | outcome [7] | Potency [8] | Potency [9] | Potency [10] | Potency [11] | Potency [13] | Potency [14] | Potency [15]

CCOC(C)OCC
inactive: Potency [3] | outcome [4] | Potency [5] | Potency [6] | outcome [7] | Potency [8] | Potency [9] | Potency [10] | Potency [11] | Potency [12] | Potency [13] | Potency [14] | Potency [15]

CCCCC
inactive: Potency [3] | outcome [4] | Potency [5] | Potency [6] | outcome [7] | Potency [8] | Potency [9] | Potency [10] | Potency [11] | Potency [12] | Potency [13] | Potency [14] | Potency [15]

OCl
inactive: Potency [3] | outcome [4] | Potency [5] | Potency [6] | outcome [7] | Potency [8] | Potency [9] | Potency [10] | Potency [11] | Potency [12] | Potency [13] | Potency [14] | Potency [15]
